Bioassay records as filed in PubChem BioAssay.
Shown are actives, neighbours in structure and some others; about 6.8% of the full set was active somewhere.
USP10 block: human USP10 deubiquitinase inhibition; Q14694; purified USP10, Ub-rhodamine fluorescence, 60 min; inhibition, % at 20 µM; 47,000 compounds, 1.1% hits
Target sequence (Q14694 whole entry, looked up): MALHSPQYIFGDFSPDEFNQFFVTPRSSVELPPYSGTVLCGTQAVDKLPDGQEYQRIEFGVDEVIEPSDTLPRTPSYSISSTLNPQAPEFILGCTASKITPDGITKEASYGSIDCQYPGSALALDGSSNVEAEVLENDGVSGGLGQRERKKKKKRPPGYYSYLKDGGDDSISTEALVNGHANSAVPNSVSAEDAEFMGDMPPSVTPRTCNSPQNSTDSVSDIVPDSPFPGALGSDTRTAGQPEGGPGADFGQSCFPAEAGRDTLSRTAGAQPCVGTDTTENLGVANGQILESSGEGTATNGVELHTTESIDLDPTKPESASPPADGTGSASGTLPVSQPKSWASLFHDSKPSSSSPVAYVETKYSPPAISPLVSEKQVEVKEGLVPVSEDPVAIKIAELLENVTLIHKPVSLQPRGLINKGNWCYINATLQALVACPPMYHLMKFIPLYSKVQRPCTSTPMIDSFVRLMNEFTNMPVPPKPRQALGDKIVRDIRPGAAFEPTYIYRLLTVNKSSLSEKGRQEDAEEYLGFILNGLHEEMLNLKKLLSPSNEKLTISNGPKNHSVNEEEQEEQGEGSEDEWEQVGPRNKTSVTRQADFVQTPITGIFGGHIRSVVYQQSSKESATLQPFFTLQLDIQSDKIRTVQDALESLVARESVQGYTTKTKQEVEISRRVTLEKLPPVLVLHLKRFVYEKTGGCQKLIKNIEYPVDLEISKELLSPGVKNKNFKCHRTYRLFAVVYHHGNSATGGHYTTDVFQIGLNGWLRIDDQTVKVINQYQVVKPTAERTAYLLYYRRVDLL
USP28 inh: inhibitors of human USP28 deubiquitinase | Q96RU2 | purified USP28, Ub-rhodamine cleavage fluorescence, 30 min | inhibition, % at 25 µM | 47,000 compounds, 3% hits | AID 1645857
USP7 block: blocks human USP7 ubiquitin-rhodamine cleavage | Q93009 | purified USP7, Ub-rhodamine cleavage fluorescence | inhibition, % at 20 µM | 47,000 compounds, 0.3% hits | AID 1645854
OTUD3 block: human OTUD3 deubiquitinase inhibition | Q5T2D3 | purified OTUD3, Ub-rhodamine fluorescence, 2 h | AID 1645858 | inhibition, % at 25 µM | 47,000 compounds, 0.7% hits
UCHL1 block: blocks human UCHL1 ubiquitin-rhodamine cleavage | P09936 | purified UCHL1, Ub-rhodamine cleavage fluorescence | inhibition, % at 20 µM | 47,000 compounds, 0.2% hits
USP8 inh: human USP8 deubiquitinase inhibition; 47,000 compounds, 4.2% hits; AID 1645853; purified USP8, Ub-rhodamine cleavage fluorescence, 30 min; inhibition, % at 20 µM
Active calls of the source: *; · = no result given. Rule as the data show it: active = inhibition above about 30%; inactive = the rest.

SMILES | USP10 block | USP28 inh | USP7 block | OTUD3 block | UCHL1 block | USP8 inh
COc1cc(C(=O)Nc2cc(-c3ccc(F)c(F)c3)no2)cc(OC)c1OC | 0 | -15 | 0 | -13 | -2 | 43*
COc1ccccc1Nc1ncc(C(=O)N(C)Cc2ccccc2)c2ccccc12 | -6 | -18 | -26 | -34 | -3 | 69*
CC(=O)N1CCc2ccccc2C1C(=O)NCc1ccc2c(c1)OCO2 (centres undefined) | -9 | -8 | -41 | -7 | -5 | -14
C=C(C)CSc1nc(Cc2ccccc2)nc2sc3c(c12)CC(C)(C)OC3 | 3 | 33* | 9 | 14 | 4 | 10
Cc1cccc(OCC(=O)Nc2nc3c(s2)CCCC3)c1 | 14 | 48* | 3 | 19 | 8 | -19
O=C(CCCCn1c(=O)c2ccccc2n(Cc2ccccc2F)c1=O)NCCc1ccccc1 | 11 | 3 | 2 | 1 | 1 | 17
CC(C)N1CCN(C(=O)CN2CCC3(CCC2=O)NC(=O)c2ccccc2N3)CC1 (centres undefined) | 1 | 9 | 7 | 9 | 1 | 32*
CC(Sc1n[nH]c2nc3ccccc3n12)C(=O)Nc1ccc2c(c1)OCCO2 (centres undefined) | -4 | 26 | 4 | 34* | 0 | -5
CCN1C(=O)c2cccnc2Sc2cc(NC(=O)COc3ccccc3OC)ccc21 | -6 | -4 | -3 | 5 | -2 | 7
Cc1cc(C)c(S(=O)(=O)NCC(c2cccnc2)N2CCOCC2)c(C)c1 (centres undefined) | -3 | 8 | 3 | 7 | 3 | 22
O=C(Nc1nc2c(s1)CCC2)c1cccc(N2CCNC2=O)c1 | 0 | 31* | -3 | -1 | -2 | -4
CNC(=O)C1CN(C(=O)Nc2cc(C)ccc2C)CC12CCOCC2 (centres undefined) | 2 | · | 5 | 1 | 4 | 2
N#Cc1cccc(C(=O)N2CCN(Cc3noc(-c4ccccc4)n3)CC2)c1 | -3 | -8 | -2 | -3 | 0 | -2
O=C(Nc1nc2c(s1)CCCC2C(=O)NCc1ccncc1)c1ccc2c(c1)OCO2 (centres undefined) | -1 | 38* | -8 | -6 | 1 | -141
Cc1ccc(CNC(=O)c2cnc3ccccc3n2)cc1 | -5 | -1 | 0 | 30* | -2 | 11
O=C(Nc1cccnc1)C1c2ccccc2C(=O)N(C2CCCC2)C12CCCCC2 (centres undefined) | 9 | 5 | 7 | 8 | 0 | 36*
CCc1ccc(OCC(=O)Nc2cccc(-c3nc4ccccc4s3)c2)cc1 | 5 | -3 | 3 | 5 | 1 | -7
CC(Nc1ncnc2cc(-c3ccc(Cl)cc3)sc12)c1ccccn1 (centres undefined) | 14 | 7 | 5 | 3 | 0 | 57*
O=c1[nH]c2ccccc2cc1CN(Cc1ccco1)S(=O)(=O)c1ccc(F)cc1 | 16 | 34* | 7 | 4 | 5 | 10
CN1C[C@@H](NC(=O)Nc2ccc(F)cc2F)C[C@H]1c1nc(-c2ccccc2)no1 | -1 | 11 | 0 | 8 | 0 | 1
O=C(NCc1ccc(F)cc1)c1cc(-n2cnnn2)ccc1Cl | 3 | 30* | 1 | 6 | 2 | 24
CCc1nc2c(NC(=O)NC3CCCCC3)cccn2n1 | -2 | -2 | -1 | -6 | 0 | 32*
O=C(Nc1ccc2c(c1)OCO2)c1cc(-c2ccc(Cl)cc2)nc2ccccc12 | 1 | 1 | 2 | 9 | 0 | -57
COC(=O)c1cc2c(ccn2C)n1Cc1ccccc1 | -5 | -170 | -42 | -134 | -11 | 17
CCOc1ncccc1C(=O)Nc1ccnn1Cc1ccccc1 | 50* | -2 | 0 | 2 | -2 | 1
SMILES | USP10 block | USP28 inh | USP7 block | OTUD3 block | UCHL1 block | USP8 inh
O=C(CSc1nc2ccccc2n1S(=O)(=O)c1ccc(Br)cc1)NCCc1ccccc1 | 5 | 16 | -4 | 4 | 4 | 1
CCc1nnc(-c2[nH]c(C)c(S(=O)(=O)NC3CCCCCC3)c2C)o1 | -1 | -9 | -1 | -4 | 0 | 5
O=C(NCCS(=O)(=O)N1CCN(c2ccc(F)cc2)CC1)c1cccc(F)c1 | 0 | -7 | -10 | -3 | -2 | -4
COc1ccccc1NC(=O)C1=C(C)Nc2nc(CCCO)nn2C1c1ccccn1 (centres undefined) | -2 | -10 | 0 | -5 | -6 | 0
Cc1cc(N2CCN(c3ncccn3)CC2)nc2ccc(NC(=O)/C=C/c3ccccc3Cl)cc12 | -1 | 40* | 2 | 12 | -1 | 15
O=C(NC1CCCC1)c1cccn1Cc1noc(-c2ccccc2)n1 | 3 | 11 | -10 | 9 | 6 | 32*
CCc1c(C)nc2c(-c3ccccc3)c(Cc3ccccc3)[nH]n2c1=O | 16 | 12 | 7 | 22 | -8 | 62*
COCCN1C(=O)c2ccccc2C(C(=O)Nc2ccccn2)C12CCCCC2 (centres undefined) | -6 | -6 | 1 | -8 | -1 | -18
COc1cc(N2CC[C@@H]3[C@@H]2CCN3C(=O)c2ccoc2C)ncn1 | -2 | -2 | -3 | 1 | 0 | -87
FC(F)(F)c1cnc(N2CCC(c3ncn[nH]3)CC2)c(Cl)c1 | -1 | 43* | 3 | 4 | 1 | 3
COc1ccc(/C=C/C(=O)Nc2ccc3c(c2)OCCO3)cc1 | -2 | · | -1 | 2 | 0 | -2
CC1(c2cccc3ccccc23)NC(=O)N(CN2CCCC2)C1=O (centres undefined) | 3 | 9 | 2 | 8 | 1 | 17
O=C1CCSc2ccc(Cl)cc2N1Cc1cccc(F)c1 | 5 | 37* | -16 | 15 | 5 | 8
Cn1nc(-c2ccccc2)c2cc(C(=O)N3CCOCC3)sc21 | 1 | 3 | 2 | 4 | 6 | 2
CCn1c(=O)c2ccccc2n(Cc2nc(-c3ccc(F)cc3)no2)c1=O | -3 | 2 | -5 | -8 | 0 | 0
Cc1ccc(Cn2c(C(=O)Nc3cccnc3)cc3sccc32)cc1 | 3 | 8 | 8 | 7 | 2 | 43*
Cc1ccc(-c2cnc(C3CC3)o2)cc1S(=O)(=O)Nc1ccc(F)c(Cl)c1 | 39* | 29 | -37 | 0 | 6 | 4
Cc1cccc(C(=O)Nc2ccc(Sc3ccccc3Cl)cc2)c1 | 11 | 11 | 9 | 7 | 1 | 10
O=C(COc1ccc(Cl)cc1)Nc1noc(-c2ccccc2)n1 | 50* | 58* | 30 | -1 | 14 | 88*
C=C(C)CSc1nc(CC)nc2sc3c(c12)CC(C)(C)OC3 | 2 | 25 | 0 | 7 | 0 | 6
Cc1c(C(=O)N2CCN(C)CC(C(N)=O)C2)[nH]c2ccc(F)cc12 (centres undefined) | 0 | 6 | 10 | 13 | 4 | 3
CCN(CC)C(=O)c1[nH]c(C)c(C(C)=O)c1C | -1 | -12 | 0 | -9 | -2 | 14
